TEAD-YAP inh = TEAD-YAP interaction inhibition; HEK-TIYL cells, TEAD-Gal4/YAP UAS-luciferase luminescence; inhibition, % at 9.12 µM; 640,000 compounds, 1.4% hits; AID 1259422; in the data active = inhibition above about 32%;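 note: 0% = median of test compound wells and 100% = reference inhibitor wells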
MITF primary = inhibitors of human MITF | 650,000 compounds, 0.91% hits | inhibition, % at 2.6 µM | O75030 | AlphaScreen MITF homodimerization, bead proximity signal; in the data active = inhibition above about 50%;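 note: 0% = vehicle wells with protein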
FBW7 activator = activators of human E3 ligase FBW7 | normalized activity (activation), % at 26.1 µM | AlphaScreen FBW7–phospho-cyclin E peptide binding, activator screen | 650,000 compounds, 0.13% hits | Q969H0; in the data active = normalized activity above about 1.9%;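 note: purified mutant Fbw7 with reduced substrate affinity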
GPR151 ag = activators of human GPR151; activation, % at 11.2 µM; 650,000 compounds, 1% hits; PathHunter beta-arrestin GPR151 cells, luminescence; Q8TDV0; in the data active = activation above about 4.9%;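 note: 0% = median of compound wells and 100% = cells with positive control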
Target sequence (Q8TDV0 whole entry, looked up): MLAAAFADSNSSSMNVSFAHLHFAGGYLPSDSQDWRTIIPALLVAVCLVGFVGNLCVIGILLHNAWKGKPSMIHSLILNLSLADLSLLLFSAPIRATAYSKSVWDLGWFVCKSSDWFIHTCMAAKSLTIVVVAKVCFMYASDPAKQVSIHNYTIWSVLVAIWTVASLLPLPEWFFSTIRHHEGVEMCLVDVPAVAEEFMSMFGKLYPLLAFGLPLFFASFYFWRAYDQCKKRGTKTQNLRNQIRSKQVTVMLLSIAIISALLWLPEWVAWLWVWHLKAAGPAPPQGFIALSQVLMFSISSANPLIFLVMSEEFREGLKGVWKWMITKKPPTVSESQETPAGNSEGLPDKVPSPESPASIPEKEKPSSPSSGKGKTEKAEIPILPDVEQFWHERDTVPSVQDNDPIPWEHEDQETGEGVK
* hit, by the source's call. This is a sample that favours compounds with a hit; in the whole collection about 3.5% have one here.

SMILES	TEAD-YAP inh	MITF primary	FBW7 activator	GPR151 ag
CCCCCCCc1c2c(C)c(C(=O)OCC)nc-2cc2n1C(C)C(C)=C2C (stereo unspecified)	28.9	3.4	-0.1	0.9
COc1cccc(/C=N/Nc2ncccc2[N+](=O)[O-])c1O	97.7*	26.0	-0.9	-9.6
CCOc1ccc(/C=C2/C(=O)NC(=O)N(Cc3ccc(F)cc3)C2=O)cc1	-3.8	-16.8	-0.6	-1.5
CC1=C(C(=O)Nc2ccc(Br)cn2)C(c2ccsc2)C2=C(CC(C)(C)CC2=O)N1 (stereo unspecified)	52.0*	-0.5	0.2	1.2
COc1ccc(S(=O)(=O)Nc2cc3c(C(C)=O)c(C)oc3c3ccccc23)cc1	68.7*	-3.1	-0.4	3.1
Cn1c(Nc2nc(NCCc3ccc(O)cc3)c3ncn(-c4ccccc4)c3n2)nc2ccccc21	18.6	1.4	0.8	-3.7
O=C(Nc1cccc2ccc(-n3ccnc3)nc12)c1ccccc1Cl	9.2	2.3	2.3*	1.1
CN1CCN(C(c2ccc(F)cc2)c2ccc3cccnc3c2O)CC1 (stereo unspecified)	83.5*	33.5	-0.2	0.2
CCOc1cc2sc(N3CCC(C(=O)O)CC3)nc2cc1Br	47.3*	1.1	0.0	1.9
O=C(/C=C/c1ccccc1[N+](=O)[O-])N1CCc2ccccc21	43.7*	-1.6	0.0	-0.8
O=C(N1CCCC1c1nc(-c2ccncc2)n[nH]1)C1(c2ccc(Cl)cc2)CCC1 (stereo unspecified)	10.4	9.9	1.2	-1.5
O=[N+]([O-])c1ccc(NC(=S)NC2CCN(Cc3ccccc3)CC2)cc1	34.1*	-0.5	-0.2	-0.8
O=C(NCc1ccccn1)c1ccc(NC(=O)c2cccs2)cc1	0.2	1.0	-0.5	-0.4
COc1ccc(-c2nc(C(N)=O)c3[nH]c(=O)n(-c4cccc(Cl)c4)c3n2)cc1O	62.6*	7.3	0.5	1.2
Cc1cc(Br)c(S(=O)(=O)N2CCC(C)CC2)cc1C	0.8	6.9	2.1*	0.7
Cc1cc(=O)c2cc([N+](=O)[O-])ccc2[nH]1	6.2	-1.3	0.0	-1.0
CCOC(=O)c1cc[n+](CC(=O)c2cccc([N+](=O)[O-])c2)cc1	5.5	4.4	0.0	-2.3
O=C1CC(C(=O)N2CCC(Oc3ccc(C(=O)NCCc4ccccc4)cc3)CC2)CN1 (stereo unspecified)	79.7*	10.1	0.1	0.1
COc1ccc(NC(=O)C(=O)NCC2CCCN2S(=O)(=O)c2ccc(C)cc2)cc1 (stereo unspecified)	60.8*	-14.9	0.1	1.7
N#Cc1cc(-c2ccnc(Nc3cccc(NC(=O)N4CCCC4)c3)n2)ccc1N1CCCC1	45.2*	22.3	0.3	0.3
COc1ccc(/C(C)=N/NC(=O)c2ccccc2)cc1OC	-51.9	-5.0	0.0	0.6
CCOc1ccc(S(=O)(=O)n2cnc3cc(C)c(C)cc32)cc1	34.1*	-3.1	0.0	0.7
C=CCn1c(C)cc(C2=NNC(=NC3CC3)SC2)c1C	95.3*	17.9	0.3	-1.3
CCOC(=O)c1c(N)sc(C(=O)Nc2ccccc2F)c1C	48.0*	-7.6	0.1	-5.9
COc1cccc(C(=O)Nc2ccc(N3CCN(C(=O)C(C)C)CC3)cc2)c1	45.9*	-7.2	0.1	0.6
SMILES	TEAD-YAP inh	MITF primary	FBW7 activator	GPR151 ag
CC(C)(C)c1ccc(C(=O)Nc2cccc(C(=O)O)c2)cc1	83.6*	9.4	0.2	-7.5
COc1cccc(NS(=O)(=O)c2ccc3c4c2CC(=O)N4CC(C)S3)c1 (stereo unspecified)	39.9*	16.1	0.3	-1.5
Cc1ncc(CO)c(/C=N/NC(=O)c2ccccc2F)c1O	-33.2	32.0	-1.5	-0.3
CN(C)c1ccc(N2C(=O)c3ccccc3NC2c2cccc([N+](=O)[O-])c2)cc1 (stereo unspecified)	-27.4	14.4	-0.1	2.8
COc1ccc(-c2cc(N)n(S(=O)(=O)c3ccc(F)c(C)c3)n2)cc1	-12.0	-5.7	0.2	0.3
COc1ccc(N=CC2=C(O)c3ccccc3C2=O)cc1	42.7*	14.6	0.0	-3.5
COc1cccc(C2=NN3C(C2)c2cccc(OC)c2OC3c2cccc(Cl)c2)c1 (stereo unspecified)	29.5	3.9	-0.1	1.1
Oc1c(/C=N/n2cnnc2)sc2ccccc12	72.5*	25.6	0.4	-3.8
CC(=O)c1c(C)[nH]c(C(=O)COC(=O)CCCN2C(=O)c3ccccc3C2=O)c1C	6.2	7.1	-0.1	0.4
FC(F)(F)c1cccc(CNc2nc(Nc3cccnc3)nc3c2ncn3-c2ccccc2)c1	46.2*	17.9	0.2	-0.6
CN(C)CCNC(=O)c1cc2c(-c3ccc(Cl)cc3)nn(C)c2s1	68.5*	11.4	0.8	-1.3
CC(C)CCn1c(SCC(=O)NCCc2ccc(S(N)(=O)=O)cc2)nc2ccsc2c1=O	2.0	4.9	0.1	-0.8
CCOc1ccc(NS(=O)(=O)c2ccc(OC)c(OC)c2)cc1	-0.4	3.1	0.1	-1.3
CN1CCN(CCCNC(=O)c2cc3c(-c4ccc(Cl)cc4)nn(C)c3s2)CC1	-4.7	14.5	0.7	1.6
COc1cccc(C(=O)Nc2ccc(Oc3ccc4c(c3)C(=O)NC4=O)cc2)c1	51.2*	6.8	-0.1	-0.7
Cc1ccc(Cl)cc1NC(=O)CSc1nc2ccccc2[nH]1	-7.9	3.5	0.1	0.9
CC(C)(O)C#Cc1ccc(C(=O)N2CCN(c3ccc(Cl)c(Cl)c3)CC2)o1	1.7	-2.4	0.1	0.9
CCN(CC)c1ccc(/C=C2/C(=O)NC(=S)N(Cc3ccco3)C2=O)cc1	2.6	75.0*	-0.3	0.1
Cc1cc2occ(CC(=O)O)c2cc1C(C)C	-2.1	-0.4	-0.1	1.1
CCOC(=O)N1CCc2c(sc(NC(=O)c3ccccc3Br)c2C#N)C1	53.3*	-3.9	-0.1	4.7
Nc1nccc(-c2ccc3nc(C4COc5ccc(C(=O)NCCc6cccs6)cc5C4)[nH]c3c2)n1 (stereo unspecified)	20.5	-8.5	23.8*	-1.4
Cc1ccc(-n2ncc3c(=O)n(CC(=O)c4ccccc4)cnc32)cc1C	9.8	11.1	0.0	-0.9
Cc1nc(CNC(=O)CC2C(=O)NCCN2C)sc1C (stereo unspecified)	9.8	3.4	0.3	-1.5
O=C(Cn1cnc2ccccc21)NCc1cccc(Oc2ccc(F)cc2)c1	62.3*	6.6	-0.1	0.9
O=C(COC(=O)c1ccc([N+](=O)[O-])c(O)c1)c1ccc([N+](=O)[O-])cc1	15.4	-0.8	0.0	0.5
SMILES	TEAD-YAP inh	MITF primary	FBW7 activator	GPR151 ag
c1ccc(-c2ccccn2)nc1	-7.0	-13.7	0.1	-0.7
O=C(Nc1ccc2[nH]ncc2c1)c1cc(O[C@H]2CCNC2)ccn1	43.1*	10.7	0.0	0.7
C/C(=N\NC(=O)C(F)(F)F)c1ccc(Cl)cc1Cl	-1.0	-1.5	-0.3	0.0
O=C(Nc1ccc(Oc2ccccc2)cc1)c1cncc(-c2csc3ccccc23)c1	-6.2	9.6	0.0	4.0
CCCC(=O)N1CCc2cc(OC)c(OC)cc2C1COc1ccc(F)cc1 (stereo unspecified)	-15.8	-7.9	-0.1	1.5
CCOc1ccccc1CN1CCc2nnc(C(C)NC(=O)c3cccc(OC)c3)n2CC1 (stereo unspecified)	2.5	13.1	0.0	-1.9
CC(=O)Oc1ccc(C(=O)Nc2nnc(C(c3ccccc3)c3ccccc3)s2)cc1	-11.0	-0.5	0.0	0.0
CC(Oc1ccccc1)C(=O)Nc1ncc(Cc2ccccc2)s1 (stereo unspecified)	42.4*	-0.3	0.1	-0.8
O=C(Nc1cccc(OC(=O)c2ccc(Cl)cc2)c1)c1ccc([N+](=O)[O-])cc1	32.0*	-14.1	0.1	0.6
Nc1cccc(-c2nc(NCCc3ccc(O)cc3)c3ncn(-c4ccsc4)c3n2)c1	55.8*	-5.6	0.1	0.1
O=C(Nc1ccc2c(c1)OCCO2)c1ccccc1F	41.1*	8.4	0.3	-7.0

Assay outcomes: PubChem BioAssay, The Scripps Research Institute Molecular Screening Center
